Data reported in PubChem BioAssay AID1159580 (chemical genetic matrix, 2015).
The campaign covered roughly 5,500 compounds. About 2,000 (36%) were called active. Inconclusive results (about 18%) are left out. No stated cut-off is given here; in the data, active means normalized growth mostly below about 0.91 (no sharp cut-off); inconclusive means no clear call, values can overlap the other calls; inactive means mostly above about 0.92. The list shows a part of the results.

Test: chemical genetic growth profiling, strain panel (AID 1159580);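 further: tested at 20 µM; growth read once vehicle control cultures reached saturation at 30 °C; 1 = growth at the plate median or of vehicle wells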
Conditions: S. cerevisiae deletion strains, growth OD

Measured: normalized growth

O=S(=O)(Nc1ccccc1Sc1c(Cl)cncc1Cl)c1ccc(Cl)cc1
inactive: locus YAR019C, strain CDC15, stronger effect = lower value 0.981 | locus YBL105C, strain PKC1, stronger effect = lower value 0.987 | locus YBR135W, strain CKS1, stronger effect = lower value 0.985 | locus YBR136W, strain MEC1, stronger effect = lower value 0.987 | locus YBR160W, strain CDC28, stronger effect = lower value 0.988 | locus YDL017W, strain CDC7, stronger effect = lower value 0.986 | locus YDL028C, strain MPS1, stronger effect = lower value 0.995 | locus YDL101C, strain DUN1, stronger effect = lower value 0.973 | locus YDL108W, strain KIN28, stronger effect = lower value 0.985 | locus YDL132W, strain cdc53, stronger effect = lower value 0.974 | locus YDL214C, strain PRR2, stronger effect = lower value 1 | locus YDR052C, strain DBF4, stronger effect = lower value 0.984 | locus YDR054C, strain cdc34, stronger effect = lower value 0.974 | locus YDR226W, strain ADK1, stronger effect = lower value 0.985 | locus YDR477W, strain SNF1, stronger effect = lower value 0.99 | locus YER123W, strain YCK3, stronger effect = lower value 1 | locus YER133W, strain GLC7, stronger effect = lower value 1 | locus YFL009W, strain cdc4, stronger effect = lower value 0.98 | locus YFL029C, strain CAK1, stronger effect = lower value 0.985 | locus YFR003C, strain YPI1, stronger effect = lower value 0.98 | locus YFR019W, strain FAB1, stronger effect = lower value 0.998 | locus YFR028C, strain CDC14, stronger effect = lower value 0.986 | locus YGR040W, strain KSS1, stronger effect = lower value 0.993 | locus YGR052W, strain FMP48, stronger effect = lower value 1.07 | locus YGR092W, strain DBF2, stronger effect = lower value 0.988 | locus YHR030C, strain SLT2, stronger effect = lower value 1.13 | locus YHR079C, strain IRE1, stronger effect = lower value 1 | locus YHR082C, strain KSP1, stronger effect = lower value 1.27 | locus YHR205W, strain SCH9, stronger effect = lower value 0.981 | locus YIL147C, strain SLN1, stronger effect = lower value 0.988 | locus YJL095W, strain BCK1, stronger effect = lower value 0.974 | locus YJL128C, strain PBS2, stronger effect = lower value 0.916 | locus YJL157C, strain FAR1, stronger effect = lower value 0.997 | locus YJR016C, strain ILV3, stronger effect = lower value 0.974 | locus YJR066W, strain TOR1 (second series), stronger effect = lower value 1 | locus YJR066W, strain TOR1, stronger effect = lower value 1.26 | locus YKL048C, strain ELM1, stronger effect = lower value 0.955 | locus YKL067W, strain YNK1, stronger effect = lower value 0.978 | locus YKL101W, strain HSL1, stronger effect = lower value 0.958 | locus YKL193C, strain SDS22, stronger effect = lower value 0.977 | locus YKL203C, strain TOR2, stronger effect = lower value 1.06 | locus YLR113W, strain HOG1, stronger effect = lower value 0.995 | locus YLR133W, strain CKI1, stronger effect = lower value 0.979 | locus YLR403W, strain SFP1, stronger effect = lower value 1 | locus YML070W, strain DAK1, stronger effect = lower value 0.995 | locus YMR001C, strain CDC5, stronger effect = lower value 0.984 | locus YMR205C, strain PFK2 (second series), stronger effect = lower value 0.998 | locus YMR277W, strain FCP1, stronger effect = lower value 0.978 | locus YNL006W, strain LST8, stronger effect = lower value 0.982 | locus YNL020C, strain ARK1, stronger effect = lower value 0.978 | locus YNL161W, strain CBK1, stronger effect = lower value 0.98 | locus YNL183C, strain NPR1, stronger effect = lower value 0.961 | locus YNL207W, strain RIO2, stronger effect = lower value 0.985 | locus YNL222W, strain SSU72, stronger effect = lower value 0.994 | locus YNL307C, strain MCK1 (second series), stronger effect = lower value 0.978 | locus YOL078W, strain AVO1, stronger effect = lower value 0.96 | locus YOL136C, strain PFK27, stronger effect = lower value 1 | locus YOR061W, strain CKA2, stronger effect = lower value 0.991 | locus YOR119C, strain RIO1, stronger effect = lower value 1.01 | locus YOR231W, strain MKK1, stronger effect = lower value 0.998 | locus YOR329C, strain SCD5, stronger effect = lower value 0.989 | locus YPL031C, strain PHO85, stronger effect = lower value 0.995 | locus YPL153C, strain RAD53, stronger effect = lower value 0.994 | locus YPL204W, strain HRR25, stronger effect = lower value 1 | locus YPL209C, strain IPL1, stronger effect = lower value 0.99 | locus YPL256C, strain CLN2, stronger effect = lower value 0.97 | locus YPR025C, strain CCL1, stronger effect = lower value 0.992 | locus YPR106W, strain ISR1, stronger effect = lower value 0.968 | locus YPR111W, strain DBF20, stronger effect = lower value 0.959 | strain NNK1, stronger effect = lower value 0.963 | strain TSCII, stronger effect = lower value 0.985
